Source: PubChem BioAssay (National Center for Advancing Translational Sciences (NCATS))
Cruzain noTriton = inhibitors of Trypanosoma cruzi cruzain without detergent; P25779; purified cruzain, Z-FR-AMC fluorescence, no detergent; Potency, µM, without a hit: max response, negative = inhibition, actives largely listed as inhibitors; hit rate 2.3% among 200,000;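 also: plate controls were enzyme without inhibitor for no effect and buffer without enzyme for full effect; nearly all actives have a fitted effect of over 40% in size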
Target sequence (P25779 123-467 limits assumed): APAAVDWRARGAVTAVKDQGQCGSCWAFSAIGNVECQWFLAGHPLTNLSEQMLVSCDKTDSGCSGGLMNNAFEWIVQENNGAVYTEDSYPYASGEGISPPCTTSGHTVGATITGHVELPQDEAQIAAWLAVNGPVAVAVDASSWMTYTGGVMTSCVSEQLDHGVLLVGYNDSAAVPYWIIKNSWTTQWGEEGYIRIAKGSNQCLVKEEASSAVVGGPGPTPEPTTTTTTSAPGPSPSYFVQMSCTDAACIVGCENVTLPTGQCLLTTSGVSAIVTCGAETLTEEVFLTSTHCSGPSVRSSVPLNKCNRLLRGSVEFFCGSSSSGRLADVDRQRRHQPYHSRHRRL
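Detergent-free condition (0.00005% Triton X-100) in acetate buffer pH 5.5 with DTT. 1.5 nM enzyme and compound were pre-mixed 15 min, then 2 uM Z-FR-AMC substrate added; reaction progress from fluorescence change between first and third reads (60 s).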
Cruzain inh Det = inhibitors of Trypanosoma cruzi cruzain with detergent | hit rate 0.43% among 200,000 | Potency, µM, for the others: max response, negative = inhibition, usual class: inhibitors | purified cruzain, Z-FR-AMC fluorescence, 0.01% Triton | P25779;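 also: plate controls were neutral wells for no effect and buffer without enzyme for full effect; nearly all actives have a fitted effect of over 40% in size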
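Z-FR-AMC hydrolysis (2 uM substrate) by cruzain (1.5 nM) monitored kinetically at ex 360/em 450 nm after 15 min room-temperature compound exposure; 0.01% Triton X-100, pH 5.5, 5 mM DTT.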
Active calls of the source: *; u = inconclusive. Rows were chosen to be rich in hits. Some 2.6% of all compounds tested hit in one or more screens of this group. Calls follow the shape of the dose curve; as a rule, active = well fitted curve in the direction sought with a large enough effect; inconclusive = small, poorly fitted or top-dose-only effect, or another doubt; inactive = no such curve, though single readings can be large; an effect the other way counts as inactive or inconclusive. Potency is read from the fitted curve at half-maximal effect.

SMILES	Cruzain noTriton	Cruzain inh Det
COc1ccc(C)cc1N(C(=O)c1ccccc1)c1nc2ccccc2s1	u	-3.5%
CCN(CC)C(=O)CSc1nnc(CCN)o1	-9.6%	4.2%
Cc1ccc(CNC(=O)c2cc(C)nc3c2c(C)nn3-c2ccc(C)cc2)cc1	-2.7%	-0.3%
CC(=O)c1c(N2CCN(Cc3ccccc3)CC2)[nH]c(-c2ccccc2)nc1=S	10µM*	-10.7%
COC(=O)c1ccc(Oc2coc3cc(OCc4ccc([N+](=O)[O-])cc4)ccc3c2=O)cc1	10µM*	-5.2%
COc1cccc(NC(=O)CSc2nc3ccccc3cc2Cc2ccccc2)c1	u	1.5%
Cc1cccc(N2CCN(C(=O)c3ccc(Cl)c(S(=O)(=O)NCc4ccco4)c3)CC2)c1C	-10.8%	-4.6%
Cc1ccc(C)c(CN2C(=O)c3ccccc3S(=O)c3ccc(C(=O)NCCc4ccc(Cl)cc4)cc32)c1 (stereo not given)	6.31µM*	0.2%
CCCCOc1cccc(C(=O)Nc2ccc3oc(-c4cccnc4)nc3c2)c1	-5.8%	-0.3%
O=C(CSc1nnc(-c2ccccc2)c(-c2ccccc2)n1)Nc1ncc(Cl)cc1Cl	31.6µM*	-10.8%
O=c1c(-c2ccc(F)c(F)c2)nc2cncnc2n1Cc1ccccc1Cl	-19.6%	-7.0%
COc1ncc2nc(-c3ccc(F)cc3)c(=O)n(CCC#N)c2n1	6.3%	-10.7%
COc1ccc(-c2nn3c(-c4ccc(F)cc4)nnc3s2)cc1	u	2.1%
CC(C)(C)OC(=O)[C@H](C1N[C@@H](C(=O)O)C(C)(C)S1)N1C(=O)c2ccccc2C1=O (stereo not given in full)	22.4%	4.4%
N#Cc1nc(-c2cccc3ccccc23)oc1NCCN1CCOCC1	-4.2%	-29.9%
COc1ccc(S(=O)(=O)Nc2cc3c(cc2N2CCOCC2)n(C)c(=O)n3C)cc1	13.2%	-0.8%
C=CCn1c(=O)n2ncnc2c2c3c(sc21)CCCC3	-9.9%	-0.5%
O=c1c(-c2cc(F)cc(F)c2)nc2cncnc2n1Cc1ccccc1Cl	25.1µM*	-6.5%
Cc1cccc2c1[nH]c1nc(N/N=C\c3ccco3)nnc12	-10.5%	-1.3%
O=C1[C@@H]2Cc3c([nH]c4ccccc34)[C@@H](c3ccccc3)N2C(=O)[C@@H]2Cc3c([nH]c4ccccc34)[C@@H](c3ccccc3)N12	10µM*	6.0%
Cc1ccc(Nc2c(-c3ccc(N(C)C)cc3)nc3ccccn23)cc1	-1.7%	-0.2%
Cc1ccc(N2CCN(S(=O)(=O)c3ccc(F)c(C(=O)Nc4ccc(Cl)cc4Cl)c3)CC2C)cc1 (stereo not given)	-8.9%	0.7%
CCOC(=O)c1cccc(NC(=O)c2ccc3nc(CCc4ccccc4)oc3c2)c1	-10.4%	-3.3%
COc1ccc(Br)cc1CNC(=O)c1cnc2sc(N3CCCC3)nn2c1=O	-7.0%	0.1%
O=C(Nc1ccc(F)cc1)C1CCN(c2nc3ccccc3nc2C(F)(F)F)CC1	6.2%	-0.2%
SMILES	Cruzain noTriton	Cruzain inh Det
CN(C)C(=O)CSc1nnc([C@@H](N)Cc2ccccc2)o1	25.1µM*	20µM*
CCOc1cccc(-c2nnc3sc(-c4cc(OC)c(OC)cc4OC)nn23)c1	0.1%	-3.9%
COc1ccc(OC)c(C(=O)COC(=O)CNC(=O)c2ccccc2)c1	12.6µM*	14.1µM*
COc1cccc(C(=O)Nc2ccc(-n3nncc3-c3ccc(Br)cc3)cc2)c1OC	-8.0%	-1.2%
Cc1ccc2c(=O)c(C(=O)c3cccc(Cl)c3)cn(CC(=O)Nc3ccccc3C(F)(F)F)c2n1	2.0%	0.1%
O=C(Nc1cccc(C(F)(F)F)c1)c1ccc2snnc2c1	-11.5%	-3.7%
CC(=O)c1ccc(N2CCN(C(=O)CS(=O)(=O)c3cccc4nsnc34)CC2)cc1	-12.0%	-2.4%
O=C(OCC1CCCO1)c1ccc2c(c1)N(Cc1ccccc1Cl)C(=O)c1ccccc1S2(=O)=O (stereo not given)	-29.3%	1.2%
O=C(NCc1ccco1)c1ccc2c(c1)N(Cc1ccc(Cl)cc1)C(=O)c1ccccc1S2(=O)=O	25.1µM*	-4.0%
CCOC(=O)c1c(NC(=O)c2ccccc2N(C)S(=O)(=O)c2ccccc2)sc2c1CCCC2	20µM*	-2.1%
CN(C)c1ccc(N=Nc2ccccc2)cc1	-12.6%	-8.1%
Cn1c(C(=O)NCCCN2CCOCC2)cc2c(=O)n(C)c3ccccc3c21	0.4%	-2.1%
O=C(CN1C(=O)c2ccccc2C1=O)NCC(=O)OCC(=O)c1ccc(Br)cc1	-9.0%	0.2%
CCCCNC(=O)C1CCN(c2nc3ccc(C)cc3[nH]2)CC1	-14.2%	-1.4%
Cc1ccccc1OCc1nnc(SCC(=O)Nc2ccc3c(c2)oc2ccccc23)n1C	20µM*	0.8%
Cc1cc(C(=O)COc2cccc(-n3cnnn3)c2)c(C)n1-c1ccccc1	20µM*	-6.7%
Cc1ccc(CSc2nc3ccc(NC(=O)CC(C)C)cc3s2)cc1	4.5%	-4.2%
O=C(Oc1ccc2c(c1)O/C(=C\c1ccncc1)C2=O)c1ccccc1	6.8%	-21.3%
CCc1nc2ccc(C(=O)NCCc3ccc(OC)c(OC)c3)cc2nc1CC	23.1%	0.7%
CC(NC(=O)c1ccc(F)cc1)c1nc2ccccc2n1Cc1ccccc1F (stereo not given)	3.0%	0.1%
COc1cc(C(c2c(C)[nH][nH]c2=O)c2c(C)[nH][nH]c2=O)ccc1OC(=O)c1cccc(C)c1	u	-5.6%
CC(=O)Nc1ccc(S(=O)(=O)NNC(=O)c2cc3c4ccccc4n(C)c3s2)cc1	-20.2%	22.4µM*
Cc1ccc2nc(NC(=O)c3cccc(-c4cc5ccccc5oc4=O)c3)sc2c1	10µM*	-3.5%
Cc1cccc(N2CCN(C(=O)C3CCN(S(=O)(=O)Cc4ccccc4)CC3)CC2)c1C	3.9%	-3.1%
Cc1cc(C(=O)Nc2sc3c(c2C#N)CCC(C)C3)no1 (stereo not given)	-7.0%	-1.7%
SMILES	Cruzain noTriton	Cruzain inh Det
COc1ccc(C(=O)Nc2ccc3c(c2)CCCN3S(=O)(=O)c2ccc(C)cc2)cc1	u	-2.7%
CCOC(=O)c1c(C)[nH]c(C)c1S(=O)(=O)N1CCC(C(=O)NCc2ccc(OC)cc2)CC1	-1.8%	-0.1%
COc1ccc(CCNc2oc(/C=C/c3cc(OC)c(OC)c(OC)c3)nc2C#N)cc1OC	-15.6%	-7.9%
Cc1ccc(C)c(NC(=O)CSc2cn(CC(=O)N3CCCC3)c3ccccc23)c1	15.1%	-3.2%
Cc1ccccc1Cn1c(SCc2ccc(C(=O)NC3CCCCC3)cc2)nc2ccncc21	-1.0%	-9.1%
O=C(Nc1cccc(C(F)(F)F)c1)c1ccc2nc(-c3ccco3)c(-c3ccco3)nc2c1	u	14.1µM*
CCOC(=O)N1CCc2c(sc(NCc3cccc(F)c3)c2C(=O)Nc2ccc(OC)cc2OC)C1	u	-7.0%
O=C(COc1ccc2ccccc2c1Br)NC(=S)Nc1cccc(CO)c1	31.6µM*	-6.7%
NCCOc1ccccn1	-1.9%	3.6%
O=C(CSc1ccc2ccccc2c1)Nc1nc2ccccc2[nH]1	15.8µM*	-1.2%
CSc1nc(NC(C)C)nc(NC(C)C)n1	-8.1%	2.6%
COc1c(C)cccc1C(=O)NC(=S)Nc1ccc2c(c1)Cc1ccccc1-2	20µM*	2.4%
Cc1ccsc1/C=C1\Oc2cc(OCC(=O)c3ccccc3)ccc2C1=O	12.6µM*	-5.3%
CCn1c(=O)cc(OCC(=O)N2CCN(c3ccccc3OC)CC2)c2ccccc21	u	-0.1%
COc1ccc(C2=C(C)C(=O)N(Cc3ccc(C(=O)Nc4cc(C)ccc4C)cc3)S2(=O)=O)cc1	u	-8.1%
O=C(CSCc1nc2ccccc2[nH]1)Nc1ccc2ccccc2c1	u	-22.0%
Nc1nc2c(ncn2C2OC(COC(=O)c3ccccc3)C(OC(=O)c3ccccc3)C2OC(=O)c2ccccc2)c(=O)[nH]1 (stereo not given)	7.94µM*	-1.0%
